# Test results: article PMC4552634, “A New Set of Chemical Starting Points with Plasmodium falciparum Transmission-Blocking Potential for Antimalarial Drug Discovery” (PLoS ONE, 2015)
# About 3,200 (25%) of roughly 13,000 compounds showed an effect of 50% or more. This is one part of the list.
# System: P. falciparum stage V gametocytes
# Parameters: BacTiter-Glo ATP luminescence viability of purified stage V gametocytes in 384-well plates, per cent inhibition versus DMSO
# Conditions: 48 h, 5 µM; inhibitor
row,SMILES,% Inhibition
1,CCOC(=O)/C(=N\OC(C(=O)OC(C)(C)C)c1ccccc1)c1csc(NC(c2ccccc2)(c2ccccc2)c2ccccc2)n1 (stereo not drawn) [TCMDC-131980],21.22%
2,Cc1ccc(Cc2cnc(CN3CCCCC3)c(O)c2)cc1 [TCMDC-125485],30.78%
3,CCn1c(-c2nonc2N)nc2cnc(Oc3cccc(NC(=O)c4ccc(OCCN(C(C)C)C(C)C)cc4)c3)cc21 [TCMDC-135777],-15.21%
4,Cc1ccc(OCC2CCN(c3ncc(C(=O)NC4CC4)cc3Cl)CC2)cc1 [TCMDC-134055],11.28%
5,Nc1nc(N)c2c(n1)CCC(c1ccccc1)C2 (stereo not shown) [TCMDC-137806],-20.76%
6,COc1ccccc1Oc1c(N(C)S(=O)(=O)c2ccc(C(C)C)cc2)nc(C(F)(F)F)nc1N(C)S(=O)(=O)c1ccc(C(C)C)cc1 [TCMDC-132001],61.81%
7,COc1ccc(F)cc1-c1csc(N(c2ccc(F)cc2)C2CCNCC2)n1 [TCMDC-136652],68.19%
8,COc1ccc(-c2cccc(NC(=O)c3cccc(C#N)c3)c2)cc1CN(C)CCN(C)C [TCMDC-133339],13.46%
9,COc1ccccc1NC(=O)c1cc(C(=O)c2cc(Cl)ccc2O)cn(-c2ccccc2OC)c1=O [TCMDC-124338],29.65%
10,Cc1ccc(O)cc1Nc1ccnc2cc(-c3ccccn3)ccc12 [TCMDC-138201],17.09%
11,CCNc1cc(CCCC(=O)OCC)nc(Nc2ccc(C)cc2)n1 [TCMDC-134018],-48.18%
12,CN1CCCC(CN2CCN(Cc3cccc(-c4ccc(-c5nc6ccccc6[nH]5)cc4)c3)CC2)C1 (stereo not shown) [TCMDC-133888],60.97%
13,CCC1CCc2cc(N)cc(-c3nc4c(c(C)nn4CC)c(=O)[nH]3)c2O1 (stereo not shown) [TCMDC-131857],1.879%
14,CCCCCN1CCC(CNS(=O)(=O)c2ccc(C(=O)Nc3cccc(C(F)(F)F)c3)cc2)CC1 [TCMDC-132775],-3.109%
15,COc1ccc(NC(=O)c2ccc(Br)c(C)c2)cc1N1CCN(CCCCc2ccccc2)CC1 [TCMDC-139035],-7.283%
16,COc1cc(OC)cc(C(=O)Nc2ccc(Nc3nc(C)cc(N(C)C)n3)cc2)c1 [TCMDC-124726],23.32%
17,CCN(CC)c1nc(Nc2cc(C)ccc2C)nc(Nc2ccccc2O)n1 [TCMDC-125766],-38.82%
18,CCC(=O)Nc1ccc(Nc2nc(C)cc(N3CCCC3)n2)cc1 [TCMDC-124971],-15.13%
19,CC(C)CCN1CCC(Oc2ccc(NC(=O)c3ccsc3)cc2Cl)CC1 [TCMDC-133973],36.47%
20,Nc1nc(N)c2c(ccc3c2ccn3Cc2cccc(F)c2)n1 [TCMDC-137810],101.3%
21,O=C(N[C@@H](CC1CCCCC1)C(=O)NC1CCCCC1)c1ccc(O)c(-c2cccc(C(F)(F)F)c2)c1 [TCMDC-140810],6.892%
22,Cc1ccc(C)c(C2CCN(CCCCNC(=O)c3ccc(NC(=O)c4ccc(Cl)cc4)cc3)CC2)c1 [TCMDC-138330],-7.9%
23,Clc1cccc(-c2nc(Nc3ccnc(-c4ccc(CN5CCOCC5)cc4)c3)c3ccccc3n2)c1 [TCMDC-138870],-2.785%
24,Cc1cc(NC(=O)c2cccs2)ccc1OC1CCN(Cc2ccc(F)cc2)CC1 [TCMDC-133743],2.358%

row,SMILES,% Inhibition
1,COc1ccc2nccc([C@@H](O)CN3CCC(NCc4cnc5c(c4)NC(=O)CS5)CC3)c2c1 [TCMDC-141230],6.568%
2,CCOCc1cnc(C)nc1NCC(=O)c1c(C)[nH]c2cc(C)ccc12 [TCMDC-124067],-5.397%
3,CN1CCCc2ccc(NC(=O)Nc3ccc(Cl)c(Cl)c3)cc2C1 [TCMDC-133732],-5.496%
4,COC(=O)c1cccc(CNCc2ccc(-c3cccc(-c4nc5cc(C(F)(F)F)ccc5[nH]4)c3)cc2)c1.O=C(O)C(F)(F)F [TCMDC-132947],-37.36%
5,Cc1[nH]c(/C=C2\C(=O)Nc3ccc(S(=O)(=O)Cc4c(Cl)cccc4Cl)cc32)c(C)c1C(=O)N1CCC[C@@H]1CN1CCCC1 [TCMDC-125885],103.4%
6,COc1ccc(C(=O)NCc2ccc(N)nc2C)cc1Nc1ncc(-c2cccc(N(C)C)c2)cn1 [TCMDC-132420],-21.32%
7,Cc1[nH]c2cc(Cl)ccc2c1C1=CCN(CCCCC2(C)C(=O)Nc3c(F)cccc32)CC1 (stereo not shown) [TCMDC-140946],-93.15%
8,Cc1[nH]c(C)c(-c2ccc(-c3ccc(F)cc3)cc2)c(=O)c1Br [TCMDC-137421],28.52%
9,Cc1cn(CC(=O)Nc2cccc(-c3cccc(-c4nc5ccc(C(F)(F)F)cc5[nH]4)c3)c2)c(=O)[nH]c1=O [TCMDC-137036],18.51%
10,Cn1nc(-c2ccc(NC(=O)Nc3cc(C(F)(F)F)cc(C(F)(F)F)c3)c(F)c2)c2cnc(NCCN3CCOCC3)nc21 [TCMDC-141560],5.577%
11,CS(=O)(=O)Nc1ccc2c(C3CCN(CC4CCN(C(=O)/C=C/c5ccc(Cl)c(Cl)c5)CC4)CC3)c[nH]c2c1 [TCMDC-139959],-60.99%
12,COc1c(C2CCN(CCCCNC(=O)c3ccc(-c4ccc(NC(=O)C(F)(F)F)cc4)cc3)CC2)ccc2c1CCCC2 [TCMDC-134380],96.81%
13,O=C(Nc1ccc(-c2ccccc2)s1)N[C@H]1CCN(Cc2ccc(OCCCN3CCCCC3)cc2)C1 [TCMDC-141789],86.03%
14,O=S(=O)(Nc1ccc(CCN2CCCCC2CCN2CCCC2)cc1)c1ccc(-c2ccccc2)cc1 (stereo not drawn) [TCMDC-134095],70.29%
15,CCCCCOc1ccc(C(=NC)N(CCCCC)CCCCC)c2ccccc12 [TCMDC-137703],109.8%
16,NC(=O)C1CCN(Cc2ccc(-c3ccc(-c4nc5cc(C(F)(F)F)ccc5[nH]4)cc3)cc2)CC1.O=C(O)C(F)(F)F [TCMDC-132692],-81.89%
17,Cc1[nH]nc2cc(F)c(-c3cc(OC[C@@H](N)Cc4ccccc4)cnc3-c3ccoc3)cc12 [TCMDC-136295],10.29%
18,O=C(/C=C/c1ccc(Cl)c(Cl)c1)N1CCC(CN2CCC(c3c(Br)[nH]c4ccccc34)CC2)CC1 [TCMDC-140652],-44.15%
19,CCN(C)c1cc(C(=O)N[C@@H](Cc2ccccc2)[C@H](O)CNC(C)(C)c2cccc(OC)c2)cc(N2CCCC2=O)c1 [TCMDC-134529],28.65%
20,CCC(C)NC(=O)CN1CN(c2ccccc2)C2(CCN(C(=O)c3ccc(C(C)(C)C)cc3)CC2)C1=O (stereo not shown) [TCMDC-125176],-75.94%
21,CCCN(CCC)C(=O)c1cc(C(=O)N[C@@H](Cc2ccccc2)[C@H](O)CNC(C)(C)c2cccc(OC)c2)cc(N2CCCCS2(=O)=O)c1 [TCMDC-134674],75.74%
22,O=C(O)C(F)(F)F.O=C1CCCN1CCCNCc1ccc(-c2cccc(-c3nc4ccccc4[nH]3)c2)cc1 [TCMDC-132549],-11.63%
23,CC1CN(c2cnn(C/C=C/c3ccc(NC(=O)c4ccc([N+](=O)[O-])cc4)cc3)c(=O)c2Cl)CC(C)N1 (stereo not drawn) [TCMDC-132467],91.62%
24,O=C(NCC1CCN(C/C=C/c2ccccc2)CC1)Nc1ccc(Oc2ccccc2)cc1 [TCMDC-139153],95.36%

row,SMILES,% Inhibition
1,O=C(NCc1ccc(C(=O)N2CCC(N3CCCCC3)CC2)cc1)c1cc(-c2cccc(C(F)(F)F)c2)ccc1O [TCMDC-139090],-1.594%
2,O=C(Nc1ccc(OC2CCN(Cc3ccsc3)CC2)c(Cl)c1)c1cccs1 [TCMDC-133740],-2.262%
3,Cc1cccc2nc(-c3ccc(-c4ccc(CNCc5cccc(N)c5)cc4)cc3)[nH]c12.O=C(O)C(F)(F)F [TCMDC-132938],-30.59%
4,CC1CCN(C(=O)C(Cc2c[nH]c3ccccc23)NS(=O)(=O)c2ccc(Cl)cc2)CC1 (stereo not shown) [TCMDC-124494],54%
5,CN(C)CCN(C)Cc1ccc(-c2ccc(NC(=O)c3cccc(C#N)c3)cc2)cc1 [TCMDC-132597],-16.52%
6,Cc1[nH]c(C)c(-c2ccc(Oc3ccc(Cl)c(Cl)c3)cc2)c(=O)c1Br [TCMDC-137397],72.37%
7,COCCN(C)c1ccc(C(=O)Nc2ccccc2)cc1NS(=O)(=O)Cc1ccccc1 [TCMDC-134575],41.39%
8,FC(F)(F)c1cc(Nc2ccc(Oc3ccccc3)cc2)c2cc(-c3ccncc3)ccc2n1 [TCMDC-138549],-36.95%
9,CCN1CCC(N(Cc2ccc(-c3ccc(C(F)(F)F)cc3)cc2)C(=O)Cn2c(CCc3cccc(F)c3F)cc(=O)c3ccccc32)C1 (stereo not shown) [TCMDC-141300],90.33%
10,Cc1cc2nc(-c3ccc(OCC(=O)NCc4cccc(C(F)(F)F)c4)cc3)[nH]c2cc1C [TCMDC-140439],-1.946%
11,N#Cc1cccc(CN(Cc2ccc(Cl)c(Cl)c2)S(=O)(=O)c2cccc([N+](=O)[O-])c2)c1 [TCMDC-141594],51.09%
12,O=C(NC1CCN(CC2(c3ccc(Cl)cc3)CCC2)CC1)c1cscn1 [TCMDC-124829],62.42%
13,CNCCCn1c(N(C)C)nc2cc(-n3cnc4cc(-c5ccc(Cl)cc5)sc4c3=O)ccc21 [TCMDC-138914],43.83%
14,O=C(Nc1cccc(-c2nn3ccccc3c2-c2ccnc(Nc3cccc(F)c3)n2)c1)c1c(F)ccc(F)c1Cl [TCMDC-135830],19.22%
15,O=C(Nc1cccc(-c2ccc(-c3nc4ccccc4[nH]3)s2)c1)c1ccncc1 [TCMDC-136956],6.685%
16,CCc1cccc(NC(=O)/C=C/c2ccc3c(c2)CN(C)CC3)c1 [TCMDC-139241],27.65%
17,CC(C)NCc1ccc(-c2ccc(-c3nc4ccc(F)cc4[nH]3)cc2)cc1 [TCMDC-132740],14.26%
18,Cn1c(N)c(C(=O)CSc2nnc(-c3cccs3)n2Cc2ccccc2)c(=O)n(C)c1=O [TCMDC-124496],-5.537%
19,COc1ccc(CNC2Cc3ccccc3C2)cc1-c1ccc(OC)c(S(=O)(=O)NCCN2CCCC2)c1 [TCMDC-132251],107.6%
20,COc1ccc2ccc(F)c(CC(=O)N3CCOC(CNCc4cccc(-c5ccsc5)n4)C3)c2n1 (stereo not shown) [TCMDC-135027],10.39%
21,NCc1ccc(-c2ccc3c(N)nccc3c2)cc1 [TCMDC-133718],107.3%
22,NCCc1cccc(-c2cnc3[nH]cc(-c4ccc(C(=O)O)cc4)c3c2)c1.O=C(O)C(F)(F)F [TCMDC-136363],-2.826%
